# An excerpt weighted towards active compounds, which were near 12% of everything screened.
# FMDV antiviral = foot and mouth disease virus antiviral activity; FMDV antiviral cell-based qHTS; Potency, µM (series often up to 57.9 µM), most hits filed as inhibitors; 410,000 tested, 1.2% active; AID 1159524; calls by dose curve; tested in HEK293T cells; note: read-out not given here; nearly all actives have a fitted effect of over 45% in size
# Shiga toxin inh = inhibitors of Shiga toxin in Vero cells; AID 2315; inhibition, % at 38.7 µM; Vero cells, Shiga toxin protein synthesis inhibition reporter; 290,000 tested, 9.2% active; in the data active = inhibition mostly above about 28%, no sharp cut-off; inactive = mostly below about 43%
# Sm TGR inh = inhibitors of Schistosoma mansoni thioredoxin glutathione reductase; 360,000 tested, 3% active; Potency, µM (titrated, usually from 114 µM), hits mostly inhibitors; purified TGR, DTNB reduction, TNB absorbance 405 nm; Q962Y6; active = well fitted inhibition curve with a large enough effect; inconclusive = small, poorly fitted or top-dose-only effect; inactive = no such curve, though single readings can be large or run the other way; note: nearly all actives have a fitted effect of over 60% in size
#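 First, TGR (20 nM dispensed) and NADPH were mixed with compound. Second, a 15 min room-temperature incubation followed. Third, further NADPH and then DTNB were added to start the reaction. Finally, TNB absorbance was monitored kinetically.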
# CHX counter = affects cycloheximide protein synthesis inhibition readout, counter-screen; cell reporter, cycloheximide protein synthesis inhibition counterscreen; AID 2314; max response, %; 300,000 tested, 12% active; in the data active = max response mostly above about 13%, no sharp cut-off; inactive = mostly below about 14%; note: read at 38.3 µM for the half of the compounds with a filed dose
# Numbers stand for hits; n = inactive; u = inconclusive; x = no result given; + = active, no number; [ ] = another dose, or the depositor's remark.
SMILES,FMDV antiviral,Shiga toxin inh,Sm TGR inh,CHX counter
O=C(c1cc(-c2cccs2)nc2ccccc12)N1CCN(c2ccccc2O)CC1,n,n,n,19.0
Cc1cc(NC(=O)/C=C/c2ccccc2)no1,x,63,n,41
Cc1ccc(NC(=O)c2ccc3c(c2)C(=O)N(c2cc(C)ccc2C)C3=O)nc1,n,68,n,29
C/C(=N\NC(=O)c1ccc(O)cc1)c1ccc2c(c1)OCCO2,n,x,n,x
Cc1ccc(NC(=O)C(=O)NCC(c2cccnc2)N2CCc3ccccc32)cc1Cl (stereo unspecified),n,x,n,x
CCOc1ccc(C(=O)NCC(=O)N2CCCC2)cc1,n,50.0,n,n
CC1(c2ccc(OC(F)F)cc2)NC(=O)N(CC(=O)Nc2ccc(OC(F)F)cc2)C1=O (stereo unspecified),n,n,n,n
O=c1cc(Cl)[nH]c(=O)n1CCNc1ncc(C(F)(F)F)cc1Cl,n,94,n,36
COc1cc(NC(=O)C2=C(N3CCOCC3)/C(=C\c3ccc(Cl)cc3Cl)CC2)cc(OC)c1OC,14µM,n,n,n
Cc1cc(=O)[nH]c2nnc(SCCC(C)C)n12,n,x,n,x
CC(C)C(NS(=O)(=O)c1ccc2c(c1)oc(=O)n2C)C(=O)NCCc1ccccc1 (stereo unspecified),n,x,n,x
COc1ccccc1N(O)C1CC(=O)N(c2ccc(Br)cc2)C1=O (stereo unspecified),n,41.9,2.82µM,27.0
Cc1occc1C(=O)N/N=C/C(Br)=C\c1ccccc1,u,50,n,43
O=C(NC1=NCCS1)c1csc2ccccc12,n,58.8,n,39.3
Cc1n[nH]c(=S)c2nn(-c3cccc(Cl)c3)c(C)c12,x,n,79µM,n
Cc1cccn2c(=O)cc(COc3cccc(NC(=O)c4ccccc4F)c3)nc12,n,x,n,x
Cc1ccc(N2C(=NC(=O)c3ccccc3)SC3CS(=O)(=O)CC32)cc1 (stereo unspecified),n,n,n,n
CCc1cccc(C)c1NC(=O)Cn1c(=O)cc(C(F)(F)F)c2c(C)nn(C)c21,n,x,n,x
O=C(CSc1nc2ccccc2[nH]1)Nc1ccccc1F,x,n,n,n
Brc1ccc(-c2csc(NC3=NCCCCC3)n2)cc1,n,n,n,24.4
Cc1ccc(-c2csc(=Nc3ccccc3)n2Cc2ccc3c(c2)OCO3)cc1,n,x,n,x
Cn1cnc(S(=O)(=O)N2CCC(C(=O)NCc3ccc(F)cc3)CC2)c1,n,x,n,x
O=C(NCCOCCn1c(=O)oc2ccccc21)Nc1ccc(F)cc1F,n,x,n,x
CC(C)c1ccccc1NC(=O)CN1C(=O)c2cccc3cccc1c23,n,x,n,x
O=C(O)/C=C/C(=O)Nc1ccc(N2CCOCC2)nc1N1CCOCC1,n,n,2.2µM,n
SMILES,FMDV antiviral,Shiga toxin inh,Sm TGR inh,CHX counter
Cn1c(C(=O)NCc2ccc3c(c2)OCO3)cc2sccc21,n,n,n[11.4 µM],n
COc1ccccc1CNc1nc(NCc2ccc3occc3c2)c2sccc2n1,25.1µM,x,x,x
Cc1nn2cc(-c3ccc(-c4ccccc4)cc3)nc2s1,n,n,n,26
O=C(Nc1ncc(Cc2cccc(Cl)c2Cl)s1)C1CCCO1 (stereo unspecified),n,100.5,n,47.5
O=C(O)c1ccc(N/N=C/c2c[nH]c3ccccc23)cc1,6.31µM,n,n,n
CC(=O)c1c(C)[nH]c(C(=O)OCC(=O)Nc2ccc(Cl)c(S(=O)(=O)N(C)C)c2)c1C,28µM,n,n,n
Cc1ccc(NC(=O)Cn2c(=O)nc(-c3ccccc3F)c3cc(Cl)ccc32)c(Br)c1,n,x,n,x
Cc1ccc(Nc2c(-c3ccncc3)nc3ccc(C)cn23)cc1,n,x,n,x
COc1ccc(C)cc1NC(=O)CSc1nnc(-c2ccc(C)cc2)o1,n,n,n,n
COc1ccc(OC)c(NC(=O)C2CCCN(S(=O)(=O)c3ccc4[nH]c(=O)ccc4c3)C2)c1 (stereo unspecified),n,x,n,x
COc1cc(NC(=O)CSc2cc(=O)n(C)c3ccccc23)cc(OC)c1OC,n,x,n,x
O=C(NCc1cn2ccccc2n1)c1ccc2c(c1)OCO2,n,n,n,n
CCOc1ccc(N=C2NC(=O)S/C2=C\c2ccc(N(C)C)cc2)cc1,n,59.2,n,21.6
Fc1ccc(Nc2nc3ccccc3c3nncn23)c(Cl)c1,n,x,n,x
Cc1ccc(Nc2ncnc3sc(C)c(C)c23)cc1C,n,n,n,31
CC(=O)Nc1cc(-c2ccc(F)cc2)[nH]n1,n,n,n,24
O=C(COC(=O)c1ccccc1C(=O)c1ccccc1)Nc1cccc([N+](=O)[O-])c1,n,30.2,n,18.8
CCOc1ccc(N2C(=O)CC(NC3CCN(C(=O)c4cccc(Cl)c4)CC3)C2=O)cc1 (stereo unspecified),n,n,n,n
C=CCC(CC=C)(CNC(=O)C(=O)Nc1cc(C)ccc1OC)c1ccc(OC)c(OC)c1,n,x,n,x
C[N+]1(Cc2ccccc2)CCC(C(=O)OCC2CCCC2)CC1 (stereo unspecified),n,x,x,x

# Bioassay records as filed in PubChem BioAssay.
